Growth data for ten compounds are collected here from PubChem BioAssay (NCI).

Compounds without any hit were thinned out: in the full panel of roughly 83,000, 20% have a hit.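 Plates (96-well) were seeded with cells, treated with compound at one concentration, and incubated for 48 hours before percent growth was determined.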 Values without a mark were called inactive. Activity calls are given as the source filed them. Rule for the calls: active = growth percent below 10; inactive = the rest.

Assay in all cases: NCI-60 one-dose screen, 48 h (100 = growth as untreated, 0 = no growth, -100 = all killed)
One assay concerns RPMI-8226 leukemia. The conditions noted are these: 10 µM unless noted.
A further assay concerns OVCAR-8 ovarian. The conditions noted are these: 10 µM unless noted.
The next assay has as its system OVCAR-5 ovarian. The conditions noted are these: 10 µM unless noted.
For a further assay, the system named is SK-OV-3 ovarian. The conditions noted are these: 10 µM unless noted.
For a further assay, the system named is IGROV1 ovarian. The conditions noted are these: 10 µM unless noted.
In another assay the test system is OVCAR-3 ovarian. The conditions noted are these: 10 µM unless noted.
For the next assay, the system named is HS 578T breast. The conditions noted are these: 10 µM unless noted.
A further assay relates to NCI/ADR-RES ovarian. The conditions noted are these: 10 µM unless noted.
Another assay has as its system T-47D breast. The conditions noted are these: 10 µM unless noted.
A further assay concerns BT-549 breast. The conditions noted are these: 10 µM unless noted.
The subject of a further assay is MDA-MB-435 melanoma. The conditions noted are these: 10 µM unless noted.
A further assay relates to SW-620 colon. The conditions noted are these: 10 µM unless noted.
The test system of the next assay is MCF7 breast. The conditions noted are these: 10 µM.
In the next assay the test system is HCT-116 colon. The conditions noted are these: 10 µM unless noted.
Another assay concerns HCC-2998 colon. The conditions noted are these: 10 µM unless noted.
Another assay deals with KM12 colon. The conditions noted are these: 10 µM unless noted.
The next assay relates to OVCAR-4 ovarian. The conditions noted are these: 10 µM unless noted.

`O=C(Nc1ccsc1C(=O)NC1CCCCC1)c1ccc(F)cc1`: the growth in the assay with RPMI-8226 leukemia was 70%; in the assay with OVCAR-8 ovarian, 102%; with OVCAR-5 ovarian, 98.3%; in the assay on SK-OV-3 ovarian, 101%; with IGROV1 ovarian it was 90.7%; with OVCAR-3 ovarian, 111%. The growth in the assay with HS 578T breast is 105%; in the assay on NCI/ADR-RES ovarian, 96.5%; in the assay with T-47D breast, 102%; with BT-549 breast, 113%; in the assay on MDA-MB-435 melanoma it was 110%; in the assay on SW-620 colon it was 92.5%. Moreover, the growth in the assay on MCF7 breast was 90.6%; with HCT-116 colon, 76%; in the assay with HCC-2998 colon, 97%; with KM12 colon, 107%.
Take `COc1ccc(CCN2CCC(CN(C)Cc3cnn(-c4ccccc4)c3)CC2)cc1`: the growth in the assay on RPMI-8226 leukemia is 15.6%; in the assay on OVCAR-8 ovarian, 15.3%; in the assay on OVCAR-5 ovarian it was 57.4%; in the assay on SK-OV-3 ovarian it was 39.2%; in the assay with IGROV1 ovarian, 28.9%; with OVCAR-3 ovarian, 37.4%. The growth with HS 578T breast is 67.1%; with NCI/ADR-RES ovarian, 12%; with T-47D breast it was 36.4%; with BT-549 breast it was 32.5%; in the assay on MDA-MB-435 melanoma it was 38.1%; in the assay on SW-620 colon, 26%. Moreover, the growth in the assay with MCF7 breast was 12.4%; in the assay with HCT-116 colon, 21.5%; with HCC-2998 colon it was 21.5%; with KM12 colon, 22.5%.
In the case of `O=C(/C=C/c1ccc(C(F)(F)F)cc1)c1ccc(Nc2nc(NCCO)nc(N3CCOCC3)n2)cc1`, the growth is 2.35% (active) in the assay with RPMI-8226 leukemia; 28.5% in the assay on OVCAR-8 ovarian; 68.6% in the assay on OVCAR-5 ovarian; 22.8% in the assay on OVCAR-4 ovarian; -31.9% (active) in the assay with OVCAR-3 ovarian; 78.1% in the assay on HS 578T breast. In addition, the growth was 74.7% in the assay on NCI/ADR-RES ovarian; 32.7% in the assay with T-47D breast; 61% in the assay on BT-549 breast; 22.1% with MDA-MB-435 melanoma; -6.72% (active) in the assay on SW-620 colon; 3.91% (active) with MCF7 breast. Moreover, the growth in the assay with HCT-116 colon was -28.3% (active); with HCC-2998 colon it was 63.9%; with KM12 colon, -32.2% (active).
Take `COc1cc(C=C2C(=O)N(C)C(=O)N(C)C2=O)cc(CN2CCCCC2)c1O`: the growth is 104% with RPMI-8226 leukemia; 105% in the assay with OVCAR-8 ovarian; 96.9% in the assay with OVCAR-5 ovarian; 103% in the assay on OVCAR-4 ovarian; 105% with OVCAR-3 ovarian; 96% with HS 578T breast. Also, the growth was 105% with NCI/ADR-RES ovarian; 90.2% with T-47D breast; 101% in the assay with BT-549 breast; 103% in the assay with MDA-MB-435 melanoma; 104% in the assay with SW-620 colon; 92.5% with MCF7 breast. In addition, the results for the growth with HCT-116 colon, in the assay with HCC-2998 colon and with KM12 colon were 100%, 103% and 103%, respectively.
Regarding `CC(=O)n1cc(-c2c[nH]c3ccccc23)c(-c2ccc(Cl)cc2)n1`, the growth was 86.5% in the assay with RPMI-8226 leukemia; 96.8% in the assay with OVCAR-8 ovarian; 94.2% in the assay with OVCAR-5 ovarian; 95.9% in the assay with SK-OV-3 ovarian; 74.9% with IGROV1 ovarian; 90% with OVCAR-3 ovarian. In addition, the growth in the assay on HS 578T breast was 94%; in the assay on NCI/ADR-RES ovarian, 86.4%; in the assay on T-47D breast, 72.7%; in the assay with BT-549 breast, 76.8%; with MDA-MB-435 melanoma it was 88.5%; in the assay on SW-620 colon, 89%. Also, the growth with MCF7 breast is 71.5%; in the assay with HCT-116 colon, 61.7%; in the assay on HCC-2998 colon, 109%; in the assay with KM12 colon it was 84.8%.
On to `COc1ccc(CCN2C(=O)CCSC2=S)cc1OC`, for which the growth with RPMI-8226 leukemia was 37.4%; in the assay with OVCAR-8 ovarian it was 97.2%; in the assay on OVCAR-5 ovarian, 96.8%; in the assay with SK-OV-3 ovarian, 105%; in the assay with IGROV1 ovarian, 107%; in the assay with OVCAR-3 ovarian, 105%. Moreover, the growth in the assay on HS 578T breast is 93.7%; in the assay on NCI/ADR-RES ovarian it was 103%; in the assay on T-47D breast it was 43.4%; in the assay on BT-549 breast it was 114%; in the assay on MDA-MB-435 melanoma, 96.2%; in the assay on SW-620 colon, 87.6%. The growth with MCF7 breast was 28%; in the assay with HCT-116 colon, 103%; with HCC-2998 colon, 102%; in the assay with KM12 colon, 5.07% (active).
As for `O=C(CCc1nnc2sc(COc3ccccc3)nn12)c1nc2ncccc2[nH]1`, the growth is 140% in the assay with RPMI-8226 leukemia; 98.9% in the assay on OVCAR-8 ovarian; 98.4% with OVCAR-5 ovarian; 100% in the assay on OVCAR-4 ovarian; 108% in the assay with OVCAR-3 ovarian; 79% with HS 578T breast. Moreover, the growth with NCI/ADR-RES ovarian is 106%; in the assay on T-47D breast, 92.7%; in the assay on MDA-MB-435 melanoma, 101%; in the assay with SW-620 colon it was 85.8%; in the assay on MCF7 breast it was 94.5%; in the assay with HCT-116 colon it was 91.3%. In addition, the growth with HCC-2998 colon and with KM12 colon was 99.8% each time.
In the case of `COc1ccc(/C=c2\sc3n(c2=O)NC2C(N=3)N(C)C(=O)N2C)cc1` (stereo not drawn), the growth with RPMI-8226 leukemia was 96.1%; in the assay on OVCAR-8 ovarian, 101%; in the assay with OVCAR-5 ovarian, 95.1%; in the assay on OVCAR-4 ovarian, 100%; in the assay on IGROV1 ovarian, 99.8%; with HS 578T breast, 95.9%. Further, the growth is 100% in the assay on NCI/ADR-RES ovarian; 102% with T-47D breast; 111% in the assay on BT-549 breast; 89.6% with MDA-MB-435 melanoma; 105% with SW-620 colon; 94.5% with MCF7 breast. Further, the growth is 100% in the assay on HCT-116 colon, 108% in the assay with HCC-2998 colon and 95.2% with KM12 colon.
As for `CNC(=O)c1cc(Oc2ccc(CC(=O)Nc3cc(C(C)(C)C)cn3C)cc2)ccn1`, the growth was 53.1% in the assay with RPMI-8226 leukemia; 65.2% with OVCAR-8 ovarian; 116% with OVCAR-5 ovarian; 67% in the assay on IGROV1 ovarian; 81.6% with OVCAR-3 ovarian; 86.9% with HS 578T breast. Moreover, the growth is 72.4% in the assay on NCI/ADR-RES ovarian; 48.9% in the assay with T-47D breast; 63.9% with BT-549 breast; 66.2% in the assay with MDA-MB-435 melanoma; 105% with SW-620 colon; 50.1% in the assay on MCF7 breast. Besides, the growth was 54.3% in the assay with HCT-116 colon, 103% in the assay with HCC-2998 colon and 86.3% with KM12 colon.
Regarding `COCCN(C(=O)Cc1cccs1)C(C(=O)NCc1ccc(OC)cc1)c1ccc(C(C)C)cc1` (stereo not drawn), the growth was 93.2% in the assay with RPMI-8226 leukemia; 80.9% in the assay with OVCAR-8 ovarian; 106% in the assay with OVCAR-5 ovarian; 87.5% in the assay on SK-OV-3 ovarian; 51.5% with OVCAR-3 ovarian; 76.2% in the assay with HS 578T breast. Besides, the growth was 73.8% in the assay with NCI/ADR-RES ovarian; 87% in the assay with T-47D breast; 93.9% in the assay with BT-549 breast; 104% in the assay with MDA-MB-435 melanoma; 85.3% with SW-620 colon; 85.4% in the assay with MCF7 breast. In addition, the growth in the assay with HCT-116 colon is 68.7%; with HCC-2998 colon it was 81.4%; in the assay on KM12 colon it was 84.2%.
